Among the data in ChEMBL document CHEMBL3988442, “University of Dundee, Small-Polar-MMV Screening Library” (2021) are Percent Effect values, retold here.

For some assays here: Entries with a potency or affinity are not part of this list.

What all share (design): scale not given: direction of the effect not stated beside the values
In experiment [1] the target is Protein translocase subunit SecA (Escherichia coli (strain K12)) (UniProt P10408). As to the kind of experiment: Assay to Identify E. coli SecA ATPase Inhibitors. It counts as functional. Conditions: 30 µM.
Protein translocase subunit SecA (Escherichia coli (strain K12)), sequence (P10408 whole entry): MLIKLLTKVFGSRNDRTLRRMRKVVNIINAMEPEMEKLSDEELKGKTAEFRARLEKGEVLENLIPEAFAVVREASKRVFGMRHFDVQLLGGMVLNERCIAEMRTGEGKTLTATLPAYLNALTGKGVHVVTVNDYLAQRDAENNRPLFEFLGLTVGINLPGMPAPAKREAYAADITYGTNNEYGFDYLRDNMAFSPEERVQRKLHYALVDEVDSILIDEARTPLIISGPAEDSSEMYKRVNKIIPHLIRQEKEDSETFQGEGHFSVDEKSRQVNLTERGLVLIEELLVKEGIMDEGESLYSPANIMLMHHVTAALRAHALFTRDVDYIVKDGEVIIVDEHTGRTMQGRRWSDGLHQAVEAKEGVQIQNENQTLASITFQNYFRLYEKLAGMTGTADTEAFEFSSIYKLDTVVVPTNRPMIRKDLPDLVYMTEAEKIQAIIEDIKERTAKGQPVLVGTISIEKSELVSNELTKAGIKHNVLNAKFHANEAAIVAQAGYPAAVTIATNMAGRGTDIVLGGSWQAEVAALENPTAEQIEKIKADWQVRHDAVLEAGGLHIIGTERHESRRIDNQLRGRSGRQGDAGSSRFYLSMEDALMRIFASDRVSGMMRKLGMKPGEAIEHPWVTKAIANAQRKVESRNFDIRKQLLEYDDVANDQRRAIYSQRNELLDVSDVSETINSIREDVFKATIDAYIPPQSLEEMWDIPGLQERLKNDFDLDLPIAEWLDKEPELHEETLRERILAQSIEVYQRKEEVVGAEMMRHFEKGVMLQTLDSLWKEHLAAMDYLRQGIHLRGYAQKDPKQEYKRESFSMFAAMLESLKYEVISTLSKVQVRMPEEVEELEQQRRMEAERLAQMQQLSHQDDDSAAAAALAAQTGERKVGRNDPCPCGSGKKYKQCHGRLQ
Experiment [2] concerns the target T1, Ubiquitin-activating enzyme e1, putative (Leishmania donovani (strain BPK282A1)) (UniProt E9BSI1).
T1 sequence (whole entry): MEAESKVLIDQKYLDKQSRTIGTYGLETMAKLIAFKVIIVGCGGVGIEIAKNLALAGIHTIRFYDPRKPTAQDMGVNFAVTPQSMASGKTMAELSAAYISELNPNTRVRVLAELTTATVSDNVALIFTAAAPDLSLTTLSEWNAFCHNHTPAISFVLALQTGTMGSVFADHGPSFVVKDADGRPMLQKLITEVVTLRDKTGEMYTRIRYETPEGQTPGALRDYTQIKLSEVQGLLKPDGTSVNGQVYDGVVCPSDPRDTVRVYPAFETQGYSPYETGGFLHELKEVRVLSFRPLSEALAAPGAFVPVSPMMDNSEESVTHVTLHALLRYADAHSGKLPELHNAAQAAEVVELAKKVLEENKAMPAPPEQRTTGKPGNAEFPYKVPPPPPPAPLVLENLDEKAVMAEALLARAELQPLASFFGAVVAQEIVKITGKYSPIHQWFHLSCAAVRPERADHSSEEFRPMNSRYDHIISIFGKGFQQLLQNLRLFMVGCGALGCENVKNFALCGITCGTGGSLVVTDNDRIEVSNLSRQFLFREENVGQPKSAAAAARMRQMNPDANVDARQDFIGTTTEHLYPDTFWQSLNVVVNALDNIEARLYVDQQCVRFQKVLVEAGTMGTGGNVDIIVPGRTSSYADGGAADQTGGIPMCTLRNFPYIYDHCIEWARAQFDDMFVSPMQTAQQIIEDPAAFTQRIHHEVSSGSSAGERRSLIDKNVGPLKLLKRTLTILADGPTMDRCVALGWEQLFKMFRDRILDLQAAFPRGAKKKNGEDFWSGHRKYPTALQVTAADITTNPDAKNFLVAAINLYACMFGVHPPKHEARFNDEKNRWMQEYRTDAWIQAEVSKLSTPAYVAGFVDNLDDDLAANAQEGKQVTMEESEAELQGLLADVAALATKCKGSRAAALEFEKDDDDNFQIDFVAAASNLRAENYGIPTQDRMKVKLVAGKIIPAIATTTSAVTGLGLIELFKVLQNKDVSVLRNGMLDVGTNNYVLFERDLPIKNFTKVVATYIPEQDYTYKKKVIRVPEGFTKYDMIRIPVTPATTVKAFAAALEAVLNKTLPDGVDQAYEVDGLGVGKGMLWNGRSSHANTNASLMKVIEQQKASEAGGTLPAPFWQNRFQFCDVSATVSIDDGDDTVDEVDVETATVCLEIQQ
Put plainly: Leishmania donovani Ubiquitin Activating Enzyme (LdE1). The class given is functional. As to conditions: 30 µM.

Experiment [3] deals with AMP-activated protein kinase, AMPK (Homo sapiens) (UniProt P54646+O43741+P54619+Q9UGJ0+Q9Y478+Q13131+Q9UGI9). Put plainly: AMP-dependent Kinase enzyme assay. An in vitro enzyme assay that detects ADP turnover that is directly proportional to AMPK activity. This uses naive AMPK that is activated during the assay with MK-8722. The class given is functional. As to conditions: 30 µM.

Experiment [4] deals with Sialic acid-binding Ig-like lectin 9 (Homo sapiens) (UniProt Q9Y336). As to the kind of experiment: Hs-Siglec9 ALPHAscreen SOP 20170721. As to conditions: 10 µM.
Sialic acid-binding Ig-like lectin 9 (Homo sapiens), sequence (Q9Y336 whole entry): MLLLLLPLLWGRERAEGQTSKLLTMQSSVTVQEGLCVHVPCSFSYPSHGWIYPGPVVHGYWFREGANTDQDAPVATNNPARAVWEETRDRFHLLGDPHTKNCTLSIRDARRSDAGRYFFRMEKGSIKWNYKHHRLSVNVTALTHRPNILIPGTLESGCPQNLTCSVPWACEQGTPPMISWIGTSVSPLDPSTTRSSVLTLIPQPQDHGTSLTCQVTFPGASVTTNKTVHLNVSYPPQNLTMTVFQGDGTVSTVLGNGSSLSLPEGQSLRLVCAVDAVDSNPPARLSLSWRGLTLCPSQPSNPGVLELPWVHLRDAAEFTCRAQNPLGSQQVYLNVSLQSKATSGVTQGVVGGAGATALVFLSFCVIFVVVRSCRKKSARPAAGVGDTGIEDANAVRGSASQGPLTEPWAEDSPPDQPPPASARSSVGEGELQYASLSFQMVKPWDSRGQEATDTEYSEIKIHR
The test system of experiment [5] is Trypanosoma cruzi. Put plainly: Trypanosoma cruzi phosphomannomutase and mannose-1-phosphate guanylyltransferase assay. The class given is functional. As to conditions: 10 µM.
Experiment [6] has as its target T2, Arginase-2, mitochondrial (Homo sapiens) (UniProt P78540).
T2 sequence (whole entry): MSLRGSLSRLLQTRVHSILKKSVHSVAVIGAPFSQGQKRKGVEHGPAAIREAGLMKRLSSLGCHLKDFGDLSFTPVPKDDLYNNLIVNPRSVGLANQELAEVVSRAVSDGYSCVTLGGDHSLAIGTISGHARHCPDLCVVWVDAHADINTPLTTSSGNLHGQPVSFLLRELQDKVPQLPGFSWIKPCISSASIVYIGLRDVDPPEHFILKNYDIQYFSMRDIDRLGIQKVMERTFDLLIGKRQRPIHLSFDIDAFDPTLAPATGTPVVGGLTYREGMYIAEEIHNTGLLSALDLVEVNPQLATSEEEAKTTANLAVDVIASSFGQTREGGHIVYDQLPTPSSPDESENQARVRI
Put plainly: in vitro enzyme assay to detect the production of urea directly proportional to the activity of Arginase II. Note: in the data most compounds retested in dose-response had high values. It counts as functional. Conditions: 33.3 µM.

In experiment [7] the target is T3, Proteasome subunit beta (Trypanosoma cruzi) (UniProt O96673).
T3 sequence (whole entry): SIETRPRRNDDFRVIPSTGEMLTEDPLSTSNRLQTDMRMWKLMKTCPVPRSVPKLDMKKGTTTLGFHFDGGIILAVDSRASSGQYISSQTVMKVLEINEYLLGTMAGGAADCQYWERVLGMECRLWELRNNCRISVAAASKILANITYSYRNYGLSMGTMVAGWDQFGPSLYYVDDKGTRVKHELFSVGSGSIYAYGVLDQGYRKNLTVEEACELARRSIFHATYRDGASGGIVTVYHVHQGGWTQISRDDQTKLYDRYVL
Put plainly: Trypanosoma cruzi proteasome chymotrypsin-like activity (TcProtChymo) assay. Note: in the data most compounds retested in dose-response had high values. As to conditions: 9.37 µM. The class given is functional.

The species named for experiment [8] is Homo sapiens. As to the kind of experiment: To identify inhibition of the IFN signalling (Jak-Stat) pathway via expression of an eGFP reporter gene under the control of an IFN-stimulated response element (ISRE) containing MxA promoter. It counts as functional. As to conditions: 30 µM. On the technique in general: Reporter assays use an easily measured gene product as a stand-in for the process of interest.

Experiment [9] has as its target T4, Tyrosyl-tRNA synthetase, putative (Trypanosoma cruzi (strain CL Brener)) (UniProt Q4DSP6).
T4 sequence (whole entry): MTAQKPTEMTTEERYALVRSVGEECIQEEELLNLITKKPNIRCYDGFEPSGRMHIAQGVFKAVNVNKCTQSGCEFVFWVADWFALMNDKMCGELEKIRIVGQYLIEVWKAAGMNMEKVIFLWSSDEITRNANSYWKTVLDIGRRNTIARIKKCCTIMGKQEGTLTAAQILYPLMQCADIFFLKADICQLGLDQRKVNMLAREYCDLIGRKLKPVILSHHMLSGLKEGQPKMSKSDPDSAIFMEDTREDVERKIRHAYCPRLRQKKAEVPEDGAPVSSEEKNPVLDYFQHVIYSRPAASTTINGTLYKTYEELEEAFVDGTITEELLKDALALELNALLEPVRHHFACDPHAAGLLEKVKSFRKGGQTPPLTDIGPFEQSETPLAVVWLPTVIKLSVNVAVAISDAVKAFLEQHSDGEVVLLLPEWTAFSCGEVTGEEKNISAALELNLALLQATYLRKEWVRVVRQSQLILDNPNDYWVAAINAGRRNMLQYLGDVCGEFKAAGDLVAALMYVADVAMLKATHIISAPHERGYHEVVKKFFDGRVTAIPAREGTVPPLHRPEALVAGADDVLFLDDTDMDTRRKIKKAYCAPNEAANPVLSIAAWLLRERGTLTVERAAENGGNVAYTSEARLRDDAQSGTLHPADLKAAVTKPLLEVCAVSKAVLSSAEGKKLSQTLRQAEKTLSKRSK
Put plainly: Trypanosoma cruzi tyrosyl tRNA synthetase (TcYRS) _High Tyrosine SOP. Note: in the data most compounds retested in dose-response had high values. The class given is functional. As to conditions: 30 µM.

The target of experiment [10] is T4, Tyrosyl-tRNA synthetase, putative (Trypanosoma cruzi (strain CL Brener)). Put plainly: Trypanosoma cruzi tyrosyl tRNA synthetase (TcYRS) SOP. Conditions: 30 µM. It counts as functional.
Experiment [11] addresses Chromo domain-containing protein 1 (Saccharomyces cerevisiae (strain ATCC 204508 / S288c) (Baker's yeast)) (UniProt P32657). As to the kind of experiment: ScCHD-1 Enzyme Inhibition Assay. Note: in the data most compounds retested in dose-response had high values. It counts as functional. As to conditions: 30 µM.

Chromo domain-containing protein 1 (Saccharomyces cerevisiae (strain ATCC 204508 / S288c) (Baker's yeast)), sequence (P32657 whole entry, the tested form may be a part): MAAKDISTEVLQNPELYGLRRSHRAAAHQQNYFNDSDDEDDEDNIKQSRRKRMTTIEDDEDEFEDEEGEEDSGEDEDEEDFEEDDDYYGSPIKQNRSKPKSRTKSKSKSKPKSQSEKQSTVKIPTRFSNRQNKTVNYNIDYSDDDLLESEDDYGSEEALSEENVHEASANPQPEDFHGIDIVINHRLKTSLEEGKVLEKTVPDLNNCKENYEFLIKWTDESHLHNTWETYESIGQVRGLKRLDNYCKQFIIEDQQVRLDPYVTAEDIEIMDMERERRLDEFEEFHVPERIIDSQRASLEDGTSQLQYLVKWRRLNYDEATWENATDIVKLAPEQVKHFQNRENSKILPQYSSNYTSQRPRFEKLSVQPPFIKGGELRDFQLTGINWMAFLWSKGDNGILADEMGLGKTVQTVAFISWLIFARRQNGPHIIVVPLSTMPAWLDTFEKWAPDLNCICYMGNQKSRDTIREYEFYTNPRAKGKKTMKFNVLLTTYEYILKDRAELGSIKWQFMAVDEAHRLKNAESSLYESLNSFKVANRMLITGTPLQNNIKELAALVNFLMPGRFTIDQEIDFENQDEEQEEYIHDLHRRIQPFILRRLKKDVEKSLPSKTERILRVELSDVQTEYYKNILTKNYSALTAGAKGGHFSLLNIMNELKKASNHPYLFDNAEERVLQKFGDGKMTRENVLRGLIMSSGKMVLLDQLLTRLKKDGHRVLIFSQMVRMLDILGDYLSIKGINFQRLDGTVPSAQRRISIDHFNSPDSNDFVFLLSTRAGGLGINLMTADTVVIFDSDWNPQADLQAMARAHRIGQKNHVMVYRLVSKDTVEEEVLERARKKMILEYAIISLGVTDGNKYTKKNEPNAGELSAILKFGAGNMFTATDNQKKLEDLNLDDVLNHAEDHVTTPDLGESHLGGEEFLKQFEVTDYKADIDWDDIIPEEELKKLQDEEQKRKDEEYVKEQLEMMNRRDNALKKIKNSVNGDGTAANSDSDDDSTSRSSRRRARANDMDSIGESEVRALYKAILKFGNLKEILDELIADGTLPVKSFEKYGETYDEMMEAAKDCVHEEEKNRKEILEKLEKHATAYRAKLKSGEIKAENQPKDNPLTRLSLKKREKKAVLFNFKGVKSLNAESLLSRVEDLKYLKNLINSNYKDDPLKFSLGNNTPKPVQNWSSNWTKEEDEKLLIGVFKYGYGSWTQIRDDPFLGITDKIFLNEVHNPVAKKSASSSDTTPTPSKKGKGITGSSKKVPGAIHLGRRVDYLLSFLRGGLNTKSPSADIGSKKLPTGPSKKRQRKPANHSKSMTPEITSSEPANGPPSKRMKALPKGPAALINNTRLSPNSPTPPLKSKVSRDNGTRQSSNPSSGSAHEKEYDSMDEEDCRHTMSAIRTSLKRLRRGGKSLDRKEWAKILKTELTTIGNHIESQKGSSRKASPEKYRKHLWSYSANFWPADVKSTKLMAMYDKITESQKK

`CCOCC(O)CN1CCN(C(=O)c2cccc(F)c2)CC1` (stereo not given): the Percent Effect in experiment [1] is -1.53%; in experiment [2], 2.7%; in experiment [3] it was -2.77%; in [4] it was -2.18%; in experiment [5], 7.92%; in [6], -2.86%. In addition, the Percent Effect in experiment [7] was 5.17%; in experiment [8] it was 13.8%; in experiment [9], 0.529%; in [10] it was -9.76%; in experiment [11] it was -2.68%.

As to `Cc1cnn(C2CN(CC(=O)Nc3cccnc3)C2)c1`, the Percent Effect was -4.23% in experiment [1]; 7.89% in [2]; -7.32% in experiment [3]; -2.24% in [4]; -8.68% in experiment [5]; 2.52% in experiment [6]. Moreover, the Percent Effect in [7] was -0.254%; in experiment [8], -0.514%; in experiment [9] it was -4.43%; in experiment [10] it was 3.7%; in experiment [11], 3.7%.

For the molecule `CC(C)CCN1CCC2(CC1)CN(C(=O)c1cnccn1)CCO2`, the Percent Effect is -4.82% in experiment [1]; 2.67% in experiment [2]; 2.65% in experiment [3]; 7.36% in experiment [4]; 0.772% in [5]; -57.9% in [6]. The Percent Effect in experiment [7] is 0.855%; in experiment [8], -13.7%; in experiment [9], 4.17%; in experiment [10], 12.5%; in experiment [11], -3.24%.

`CC(=O)Nc1cccc(OCCNC(=O)N(C)Cc2ccco2)c1`: the Percent Effect is -4.59% in [1]; 2.63% in [2]; 7.27% in [3]; -2.99% in [4]; 1.46% in experiment [5]; -4.73% in [6]. Besides, the Percent Effect is 6.62% in experiment [7]; -1.59% in [8]; 4.25% in [9]; 0% in experiment [10]; -3.97% in [11].

Consider `Fc1cc(CNCc2ccc3c(c2)CCO3)ccc1N1CCOCC1`, for which the Percent Effect in experiment [1] is -0.571%; in experiment [2] it was -8.11%; in experiment [3], -9.24%; in experiment [4], -2.02%; in experiment [5], 0%; in [6] it was -2.86%. In addition, the Percent Effect in experiment [7] is 6.38%; in experiment [8], 2.17%; in experiment [9], -2.65%; in experiment [10], 0%; in experiment [11] it was -3.66%.

As for `Cc1ccc(CN2CC[C@H]3OCC[C@@H](C(=O)NC4CC4)[C@@H]3C2)o1`, the Percent Effect is -6.72% in experiment [1]; 5.41% in experiment [2]; -20.2% in experiment [3]; -9.85% in experiment [4]; -4.01% in [5]; 1.59% in [6]. Also, the Percent Effect in experiment [7] is 7.75%; in [8], 11.3%; in [9], -1.08%; in experiment [10], -2.56%; in experiment [11], -0.126%.

As for `CCN1CCN(c2nc(C(C)C)nc3c(C)nn(CC)c23)CC1`, the Percent Effect is -8.3% in experiment [1]; 0% in experiment [2]; -2.21% in [3]; 5.36% in experiment [4]; -1.28% in experiment [5]; -5.52% in [6]. For the same molecule, the Percent Effect was -0.832% in experiment [7]; 1.81% in [8]; -2.15% in experiment [9]; -48.1% in experiment [10]; -0.207% in [11].

As to `COc1ccc(F)cc1C(C(=O)O)N1CCSCC1` (stereo not given), the Percent Effect in experiment [1] was -2.63%; in [2], 8.11%; in experiment [3] it was -2.63%; in [4], 20.8%; in [5] it was 1.66%; in [6], 18.6%. For the same molecule, the Percent Effect is 6.95% in experiment [7]; -10% in experiment [8]; 8.6% in experiment [9]; 18.5% in experiment [10]; -1.27% in experiment [11].

Regarding `COC(=O)c1cccc(NC(=O)CCn2nc(-c3cccs3)oc2=O)c1`, the Percent Effect in experiment [1] was -5.54%; in experiment [2], 10.8%; in experiment [3], 11.1%; in experiment [4], -7.27%; in experiment [5] it was -5.11%; in experiment [6], -4.25%. The Percent Effect in experiment [7] is 5.92%; in experiment [8], 7.13%; in experiment [9] it was 0%; in experiment [10], 6.1%; in [11], -3.3%.

Consider `CNC(=O)c1cc2c(nc1N(C)C)CCN(S(=O)(=O)C1CC1)CC2`, for which the Percent Effect in experiment [1] is -2.36%; in [2], 10.4%; in [3], -2.46%; in experiment [4], -6.22%; in experiment [5], -10.8%; in experiment [6], 9.68%. In addition, the Percent Effect in [7] is 8.7%; in [8], 0.586%; in [9] it was -3.17%; in experiment [10], -3.85%; in [11], -7.64%.
